# About 180 (0.051%) of roughly 350,000 compounds were called active. This is one part of a sample in which actives are shown more often than they occur.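 Rule for the calls: active = mean inhibition across replicates of 30% or more, whatever share of single replicates reach that level; inconclusive = mean inhibition below 30% while every single replicate reaches 30%; inactive = the rest.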
# Target: Protein disulfide-isomerase (Homo sapiens) (UniProt P07237)
# Assay: inhibitors of human PDI, primary screen, biochemical, turbidity, single point, plate reader (AID 588391);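 note: absorbance from insulin aggregation driven by PDI reduction with DTT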
# Conditions: PDI insulin aggregation turbidity, A650, 90 min; at 10 µM; stronger effect = higher value
# Protein disulfide-isomerase (Homo sapiens), sequence (P07237 whole entry, looked up): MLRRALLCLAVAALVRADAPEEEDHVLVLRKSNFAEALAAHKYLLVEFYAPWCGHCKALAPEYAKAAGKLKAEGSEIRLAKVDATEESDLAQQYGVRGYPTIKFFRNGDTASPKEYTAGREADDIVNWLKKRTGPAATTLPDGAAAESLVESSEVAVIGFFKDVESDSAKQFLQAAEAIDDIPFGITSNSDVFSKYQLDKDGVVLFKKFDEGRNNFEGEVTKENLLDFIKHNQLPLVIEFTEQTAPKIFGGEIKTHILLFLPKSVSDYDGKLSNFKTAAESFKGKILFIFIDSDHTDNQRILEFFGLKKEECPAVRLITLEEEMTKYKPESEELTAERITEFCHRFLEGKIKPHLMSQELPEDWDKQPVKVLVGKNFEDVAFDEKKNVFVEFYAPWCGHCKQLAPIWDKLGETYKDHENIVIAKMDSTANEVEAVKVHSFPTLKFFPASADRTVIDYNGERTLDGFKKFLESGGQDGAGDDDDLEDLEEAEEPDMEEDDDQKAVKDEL
row,Structure (SMILES),inhibition
1,CC(=O)Nc1cc(-c2ccc(N3CCN(C)CC3)cc2)cn2c(-c3ccc(F)cc3)cnc12,0.066% (inactive)
2,CCOC(=O)C1CCN(Cc2c(C(=O)N3CCOCC3)nc3c(C)cccn23)CC1,-7.14% (inactive)
3,Cc1nc2c(OCC(=O)C(C)(C)C)cccn2c1N(C)Cc1cccs1,-1.4% (inactive)
4,CCN(CC)c1ncnc2c1ncn2[C@H]1CN(Cc2cccs2)C[C@@H](CO)O1,5.5% (inactive)
5,CC(C)(C(=O)N1CCC1(C)C(=O)NS(=O)(=O)c1ccc(Br)cc1)c1ccccc1 (stereo not drawn),-3.96% (inactive)
6,CC(C)Oc1ccc(CN2CCC2(C)C(=O)NCc2ccc(C(F)(F)F)cc2)cc1 (stereo not drawn),4.17% (inactive)
7,CN(C)CCNC(=O)c1ccc(-c2cn3c(-c4ccc(Oc5ccccc5)cc4)cnc3cn2)cc1,-1.11% (inactive)
8,CC(=O)Nc1cc(-c2ccccc2F)cn2c(-c3cccc(C(F)(F)F)c3)cnc12,0.488% (inactive)
9,CCCCN(C=O)c1c(CC)nc2c(OCCC3CCCCC3)cccn12,-6.94% (inactive)
10,NCCCNC(=S)NCCCN(Cc1ccc(Cl)cc1)c1ccc(Br)cn1,22.2% (inactive)
11,CCCNC(=O)C1(C)CCN1C(=O)Cc1ccc(-c2ccccc2)cc1 (stereo not drawn),12.7% (inactive)
12,CCNC(=S)Nc1ccc2c(c1)c(=O)n(C)n2Cc1ccc(Cl)cc1,7.91% (inactive)
13,Cc1cccc(-c2cnc(C(O)c3cc(C)cc(C)c3)[nH]2)c1 (stereo not drawn),8.93% (inactive)
14,Cc1cccc(CNC(=O)c2sc(=O)n(Cc3ccccc3C)c2C)c1,-13.7% (inactive)
15,COc1cncc(-c2cnc3sc(NCCc4ccccn4)nn23)c1,-1.86% (inactive)
16,CCNC(=O)C1CCCN(C(=O)c2cc(F)ccc2C)CC1 (stereo not drawn),-2.55% (inactive)
17,CC1(Oc2ccccc2-c2ccno2)CCN(Cc2ccc(-c3ccccc3)o2)C1 (stereo not drawn),15.2% (inactive)
18,OC[C@@H]1CN(Cc2ccc(-c3ccccc3)cc2)C[C@H](n2cnc3c(NC4CCCC4)ncnc32)O1,-2.96% (inactive)
19,COc1ccc(C(C)(NC(C)=O)c2nc(-c3ccc(S(C)(=O)=O)cc3)cs2)cc1 (stereo not drawn),4.43% (inactive)
20,COc1ccc(-c2csc(C(O)c3cccc(Cl)c3)n2)cn1 (stereo not drawn),8.11% (inactive)
21,CNc1cncc(-c2ccc(NS(C)(=O)=O)cc2)n1,-0.527% (inactive)
22,CCc1ccc2c(c1)NC(=O)C2(C)Cc1ccc(OC(F)(F)F)cc1 (stereo not drawn),8.05% (inactive)
23,CC(=O)c1cccc(-c2cnc3c(NC=O)cc(-c4ccccc4Oc4ccccc4)cn23)c1,-15.6% (inactive)
24,Nc1nc(CSc2nnnn2-c2ccccc2)nc(Nc2ccccc2)n1,-5.2% (inactive)
25,O=C(Nc1nnc([C@H]2C[C@H](O)[C@@H](CO)O2)s1)c1cccc(Cl)c1,12.3% (inactive)

row,Structure (SMILES),inhibition
1,CCCNC(=O)C1(C)CCN(Cc2ccc(Cl)c(Cl)c2)C1 (stereo not drawn),-7.24% (inactive)
2,CC1(C(=O)NS(=O)(=O)c2cccc(F)c2)CCN1C(=O)c1cccc2ccccc12 (stereo not drawn),-12.2% (inactive)
3,NC(Cc1ccc(F)cc1)c1csc(Nc2nncc3ccccc23)n1 (stereo not drawn),-3.01% (inactive)
4,COc1cccc(CNc2nc(NCc3ccccc3OC)nc3ccsc23)c1,-20.9% (inactive)
5,CC(C)(C)CC(=O)Nc1nc(C(N)Cc2ccc(C(F)(F)F)cc2)cs1 (stereo not drawn),-12.3% (inactive)
6,Cc1ccc(NS(=O)(=O)c2cc3c(cc2Br)NC(=O)CO3)cc1C,-4.51% (inactive)
7,Cc1ccc(CC2(C)C(=O)Nc3ccc(OC(F)(F)F)cc32)cc1 (stereo not drawn),5.49% (inactive)
8,Oc1cccc2cc(-c3ccncc3)cnc12,-15.1% (inactive)
9,CC(=O)OC1CCC2C3CCC4=C(CC(F)C(=O)C4)C3CCC12C (stereo not drawn),70.6% (active)
10,CC(O)(c1cccc(F)c1)c1nc(-c2ccc3c(c2)OCO3)cs1 (stereo not drawn),0.825% (inactive)
11,OC(c1ccc(F)cc1)c1ncc(-c2cccc(C(F)(F)F)c2)[nH]1 (stereo not drawn),-1.07% (inactive)
12,CC1(C(=O)Nc2cccc(Oc3ccccc3)c2)CCN1Cc1ccccc1Cl (stereo not drawn),8.27% (inactive)
13,COc1ccc(NC(=O)C2(C)Cc3c(-c4cccc(NC(C)=O)c4)ccnc3O2)cc1 (stereo not drawn),-2.98% (inactive)
14,CC(C)Oc1cc(F)ccc1-c1cc(C(=O)Nc2cccc(Cl)c2)[nH]n1,12.1% (inactive)
15,COc1ccc(OC)c(NC(=O)C2(C)CCN2C(=O)Cc2ccccc2)c1 (stereo not drawn),0.456% (inactive)
16,CN(C)c1ccc(/C=C/C(=O)c2ccc(O)cc2)cc1[N+](=O)[O-],62.9% (active)
17,CN(C)CCNC(=O)c1cccc(-c2cnc3c(NC=O)cc(-c4cccc(C(F)(F)F)c4)cn23)c1,4.96% (inactive)
18,COc1cccc(CNc2nc3cc(-c4csc5ccccc45)sc3c(=O)n2C)c1,-2.68% (inactive)
19,COc1ccc(C(NC(=O)C2CCN(CCCc3ccccc3)CC2)c2cccs2)cc1 (stereo not drawn),-3.76% (inactive)
20,CC1(C(=O)NCc2ccc(F)c(F)c2)Cc2c(-c3ccc4c(c3)OCO4)ccnc2O1 (stereo not drawn),5.69% (inactive)
21,Cc1cccn2c(CN(C)C3CCCc4ccccc43)c(C(=O)N3CCOCC3)nc12 (stereo not drawn),36.6% (active)
22,COc1ccc(C(C)(O)c2nc(-c3cc(F)cc(F)c3)cs2)cc1 (stereo not drawn),-18.6% (inactive)
23,CC=CCn1c(SCCCc2ccccc2)nc2c1c(=O)[nH]c(=O)n2C,8.5% (inactive)
24,Cc1cc(C)n2nc(SCC(N)=O)nc2n1,-1.27% (inactive)
25,COc1ccc(-c2coc3c(C(=O)NC(C)C)cccc23)c(C)c1,-1.08% (inactive)

row,Structure (SMILES),inhibition
1,CC(=O)Nc1cccc(-c2ccnc3c2CC(C)(C(=O)NCc2ccco2)O3)c1 (stereo not drawn),2.4% (inactive)
2,COc1ccc(NC(=O)C2(C)Cc3c(-c4cccc(NC(C)=O)c4)ccnc3O2)cc1OC (stereo not drawn),-9.6% (inactive)
3,COc1ccc(-c2ccc(C(=O)NCCN3CCOCC3)c3occc23)c(C)c1,0.104% (inactive)
4,OC(c1ccccc1)c1nc(/C=C/c2ccc(C(F)(F)F)cc2)cs1 (stereo not drawn),-51.4% (inactive)
5,COc1ccccc1CNC(=O)c1cc(-c2cc(Cl)ccc2C)n[nH]1,-1.01% (inactive)
6,O=CNc1cc(-c2ccc(C(=O)N3CCOCC3)cc2)cn2c(-c3ccc(F)cc3)cnc12,-18.3% (inactive)
7,COCCNC(=O)C1(C)CCCN(Cc2cccc(F)c2)C1 (stereo not drawn),1.38% (inactive)
8,CC1(C(=O)NS(=O)(=O)c2cccc(OC(F)F)c2)CCN1C(=O)C1CC1 (stereo not drawn),-4.8% (inactive)
9,CC1(C(=O)Nc2cccc3c2CCCC3)CCN1C(=O)CCc1ccc(Cl)cc1Cl (stereo not drawn),-3.08% (inactive)
10,CCNC(=O)C1(C)CCN(C(=O)c2ccccc2)C1 (stereo not drawn),-56.1% (inactive)
11,CCOC(=O)c1c(-c2ccccc2)oc2cc(Br)c(O)cc12,36.3% (active)
12,CCOc1cc(N2CCOCC2)c(OCC)cc1NC(=O)c1ccc(C)s1,-4.12% (inactive)
13,Cc1ccccc1-c1csc(C(O)c2cccc(Cl)c2)n1 (stereo not drawn),4.37% (inactive)
14,COc1ccc(S(=O)(=O)NC(=O)C2(C)CCN2C(=O)c2ccccc2CCc2ccccc2)cc1 (stereo not drawn),-21.5% (inactive)
15,O=C(O)c1ccccc1-c1cccc2nncn12,9.27% (inactive)
16,CC1(C(=O)NS(=O)(=O)c2cccc(OC(F)F)c2)CCN1C(=O)COc1ccc(Cl)cc1 (stereo not drawn),-2.12% (inactive)
17,Cc1cc(C)n2nc(C(=O)NC(C)(C)C)nc2n1,0.598% (inactive)
18,Cc1nc2c(OCc3ccc(Cl)cc3)cccn2c1N(C)Cc1cccs1,-1.78% (inactive)
19,COCCNc1ncnc2c1ncn2[C@H]1CN(Cc2ccc(OC)cc2)C[C@@H](CO)O1,-0.829% (inactive)
20,CCOc1ccc(Cl)cc1-c1cc(C(=O)NCc2cccs2)[nH]n1,5.86% (inactive)
21,NC(c1csc(NC(=O)Nc2cccc(C(F)(F)F)c2)n1)C1CCCCC1 (stereo not drawn),0.691% (inactive)
22,COc1cccc(-c2cc3nc(NCCOc4ccccc4Cl)n(C)c(=O)c3s2)c1,-11.2% (inactive)
23,CCc1nc2ccc(C(=O)Nc3ccc(OC)c(OC)c3)cn2c1N(C)C(=O)c1cccc(OC)c1,10.6% (inactive)
24,O=C(NC(c1ccc(-c2ccccc2)cc1)c1cnccn1)C1CCN(CCOc2ccc(Cl)cc2Cl)CC1 (stereo not drawn),4.84% (inactive)
25,NC1=NC(=O)S/C1=C\c1ccc(O)cc1,43.5% (active)

row,Structure (SMILES),inhibition
1,COCOc1cccc(CN2CCC(C)(Oc3ccc(SC)cc3)C2)c1 (stereo not drawn),-14.7% (inactive)
2,CC1(Oc2ccc(Cl)cc2)CCN(Cc2csc3ccccc23)C1 (stereo not drawn),-0.538% (inactive)
3,CC(=O)Nc1cccc(-c2cc(NC(C)=O)c3ncc(-c4ccccc4)n3c2)c1,0.99% (inactive)
4,CC(C)(C)c1ccc(/C=C2\SC(=O)N=C2N)cc1,7.63% (inactive)
5,CNc1cnc(-c2cc(OC)c(OC)c(OC)c2)cn1,-1.94% (inactive)
6,O=C(NCc1cccnc1)c1cc(C2CCCCN2C(=O)CCc2ccccc2)on1 (stereo not drawn),3.32% (inactive)
7,COc1ccc(-c2cc3nc(NCCOc4ccccc4)ccn3n2)cc1,8.41% (inactive)
8,Cn1c(Nc2ccc(F)cc2)nc2cc(-c3ccsc3)sc2c1=O,-4.93% (inactive)
9,OC[C@H]1O[C@@H](c2nc(-c3nc(-c4ccc(F)cc4)no3)cs2)[C@H](O)[C@@H](O)[C@H]1O,9.06% (inactive)
10,CCc1nc2c(OCCOc3ccccc3)cccn2c1N(C=O)Cc1ccc(OC)cc1,3.19% (inactive)
11,COc1cccc(CNc2nc(NCc3cccs3)nc3ccsc23)c1,-1.8% (inactive)
12,O=C(NCc1ccco1)c1cccc(-c2ccc3nncn3c2)c1,3.75% (inactive)
13,COc1cccc(NC(=O)C2(C)CCN2Cc2ccccc2Cl)c1 (stereo not drawn),2.3% (inactive)
14,Cc1nc(C(F)(F)F)ccc1C(=O)N1CCC1(C)C(=O)NS(=O)(=O)c1ccccc1 (stereo not drawn),-40% (inactive)
15,CC1(C(=O)Nc2cccc3c2CCCC3)CCN1C(=O)C1(c2ccccc2)CC1 (stereo not drawn),-0.663% (inactive)
16,COc1ccc(S(=O)(=O)N2CCCCC2c2cc(C(=O)NCc3ccc(F)cc3)no2)cc1 (stereo not drawn),-0.518% (inactive)
17,Cc1cccn2c(CNCC(C)Oc3cccnc3)c(C(=O)N3CCOCC3)nc12 (stereo not drawn),3.93% (inactive)
18,CCCC(=O)N1CCC1(C)C(=O)Nc1ccc(-n2cncn2)cc1 (stereo not drawn),4.25% (inactive)
19,O=C(NCCO)c1cccc(-c2cccc3nccn23)c1,-96.6% (inactive)
20,Cc1cccc(C)c1Cn1c(C)c(C(=O)NCc2cccc(Cl)c2)sc1=O,12.4% (inactive)
21,COc1ccc(-c2cc(NC(C)=O)c3ncc(-c4cc(OC)c(OC)c(OC)c4)n3c2)cn1,-21.1% (inactive)
22,O=C(CCc1ccc(O)cc1)NN=Cc1cc(Br)ccc1O,44.5% (active)
23,CC(=O)Nc1cc(-c2ccccc2N(C)C)cn2c(-c3ccc(F)c(Cl)c3)cnc12,-1.53% (inactive)

# From PubChem BioAssay AID588391 (Broad Institute, 2011)
